# From PubChem
# In the library only some 2.4% were active in any assay of this set; here they are far more common.
# FEN1 inh-1: qHTS Assay for the Inhibitors of Human Flap endonuclease 1 (FEN1); AID 588795, 2011; Potency, µM (series often up to 114 µM), for inactives: at the highest dose activity change, negative = inhibition, actives largely listed as inhibitors; 390,000 compounds, 0.35% hits; Recombinant FEN1 flap cleavage, fluorescence, 15 min; P39748; also: % is scaled to controls: 0 for no effect and ±100 for the full control effect; nearly all actives have a fitted effect of over 65% in size
#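 With each library titrated from low to high concentration, compounds met 10 nM FEN1 for 15 min at room temperature before 50 nM substrate was added; readings at 0 and 15 min fed four-parameter Hill curve fits.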
# Pol eta inh-1: qHTS for Inhibitors of Polymerase Eta | DNA polymerase eta (Homo sapiens), Q9Y253 | recombinant Pol eta, fluorescent DNA replication assay | Potency, µM (series often up to 114 µM), without a hit: at the highest dose activity change, negative = inhibition, usual class: inhibitors | 390,000 compounds, 1.2% hits | AID 588591, 2011; also: % is scaled to controls: 0 for no effect and ±100 for the full control effect
#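 Pol eta (10 nM) was preincubated with compounds for 15 min at room temperature, after which fluorescent replication substrate (50 nM final) was added to start the reaction. Fluorescence was read kinetically at 0 and 10 min.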
# WRN helicase inh: qHTS for Inhibitors of WRN Helicase. Bifunctional 3'-5' exonuclease/ATP-dependent helicase WRN (Homo sapiens), Q14191. WRN helicase unwinding, fluorescent forked duplex, kinetic. Potency, µM (series often up to 114 µM), inactives show at the top dose activity change, negative = inhibition, usual class: inhibitors. 360,000 compounds, 0.46% hits. AID 651768, 2012; also: % is scaled to controls: 0 for no effect and ±100 for the full control effect; nearly all actives have a fitted effect of over 55% in size
#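 Kinetic red-fluorescence monitoring (525/598 nm) tracks WRN helicase activity after 100 nM fluorophore-quencher forked duplex and 2 mM ATP are added to 20 nM enzyme pretreated 15 min at room temperature with compound.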
# Pol iota inh: qHTS for Inhibitors of Polymerase Iota; DNA polymerase iota (Homo sapiens), Q9UNA4; Pol iota fluorescent replication assay, 10 min; AID 588590, 2011; Potency, µM (titrated, usually from 115 µM), without a hit: at the top dose activity, negative = inhibition, hits mostly inhibitors; 390,000 compounds, 1% hits
#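 Pol iota at 10 nM preincubated 15 min with compounds at room temperature; reaction started with fluorescent substrate, 50 nM final. Fluorescence read kinetically at 0 and 10 min; buffer-only wells as negative control.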
# Pol kappa inh-1: qHTS for Inhibitors of Polymerase Kappa; DNA polymerase kappa (Homo sapiens), Q9UBT6; AID 588579, 2011; purified Pol kappa, fluorescent DNA synthesis assay, 10 min; 400,000 compounds, 0.53% hits; Potency, µM (highest dose often 107 µM), without a hit: at the highest dose activity, negative = inhibition, hits mostly inhibitors; also: % is scaled to controls: 0 for no effect and ±100 for the full control effect
#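 Here, compound and 10 nM enzyme are combined for 15 min at room temperature; adding 50 nM substrate (final) starts DNA synthesis, tracked by fluorescence at 0 and 10 min against buffer-only wells.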
# POLB inh: qHTS Assay for Inhibitors of DNA Polymerase Beta; Pol beta primer extension/strand displacement, fluorescence kinetic; 340,000 compounds, 1.3% hits; Potency, µM (top dose mostly 114 µM), without a hit: at the highest dose activity change, negative = inhibition, usual class: inhibitors; AID 485314, 2010; P06746; also: % is scaled to controls: 0 for no effect and ±100 for the full control effect
#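 Preincubation: enzyme (10 nM) with compound, 15 min, RT. Reaction: substrate added to 50 nM final. Reads: 0 and 10 min. Analysis: normalized, Hill fit.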
# TbPGK inh: qHTS for inhibitors of Phosphogylcerate Kinase: Hit Validation Screen. shares compounds with Pol kappa inh-1. TbPGK coupled GAPDH assay, Kinase-Glo luminescence. Potency, µM (highest dose often 57.5 µM), for inactives: at the highest dose activity change, negative = inhibition, usual class: inhibitors. 500 compounds, 79% hits. AID 686980, 2013; also: % is scaled to controls: 0 for no effect and ±100 for the full control effect; nearly all actives have a fitted effect of over 65% in size
# Pol iota confirm: qHTS for Inhibitors of Polymerase Iota: Confirmatory Assay for Cherry-picked Compounds; shares compounds with Pol kappa inh-1; Pol iota primer extension, TAMRA/BHQ fluorescence; Potency, µM, actives largely listed as inhibitors; 1,500 compounds, 77% hits; AID 720496, 2013
# Pol kappa inh-2: qHTS for Inhibitors of Polymerase Kappa: Confirmatory Assay for Cherry-picked Compounds; Potency, µM, usual class: inhibitors; purified Pol-kappa, fluorescent strand-displacement substrate; shares compounds with Pol eta inh-1; 920 compounds, 76% hits
# Pol eta inh-2: qHTS for Inhibitors of Polymerase Eta: Confirmatory Assay for Cherry-picked Compounds. 2,600 compounds, 64% hits. AID 720502, 2013. Potency, µM, actives largely listed as inhibitors. Pol eta primer extension, TAMRA/BHQ fluorescence, 10 min. shares compounds with Pol eta inh-1
# FEN1 inh-2: qHTS Assay for the Inhibitors of FEN1: Confirmatory Assay for Cherry-picked Compounds; shares compounds with FEN1 inh-1; FEN1 flap cleavage, TAMRA/BHQ2 fluorogenic DNA substrate; Potency, µM, most hits filed as inhibitors; 880 compounds, 79% hits; AID 720498, 2013; also: nearly all actives have a fitted effect of over 60% in size
# Active calls of the source: *; ? = inconclusive; . = no result shown; [ ] = dose if it differs, or a comment. Calls follow the shape of the dose curve; as a rule, active = well fitted curve in the direction sought with a large enough effect; inconclusive = small, poorly fitted or top-dose-only effect, or another doubt; inactive = no such curve, though single readings can be large; an effect the other way counts as inactive or inconclusive. Potency is read from the fitted curve at half-maximal effect.
SMILES,FEN1 inh-1,Pol eta inh-1,WRN helicase inh,Pol iota inh,Pol kappa inh-1,POLB inh,Pol iota confirm,Pol eta inh-2,FEN1 inh-2,others
Cc1ccc(C(=O)Nc2nnc(CC(=O)N/N=C/c3ccc(O)c(O)c3)s2)cc1,11µM*,3.5µM*,20µM*,?,?,3.5µM*,9.5*,17*,38*,TbPGK inh=4.1µM*
COc1cc(/C=C2\SC(=O)N(CC(=O)Nc3ccc(C)cc3)C2=O)cc(Cl)c1OCC(=O)O,?,?,50µM*,20µM*,?,50µM*,4.2*,?,67*,TbPGK inh=5.8µM*
O=C1C=C(O)CC(c2ccco2)C1 (stereo unspecified),?,3.2µM*,?,4.5µM*,?,6.3µM*,75*,30*,.,Pol kappa inh-2=17*
N=C1/C(=C/c2ccc(-c3cccc(C(=O)O)c3)o2)C(=O)N=C2SC(CC(=O)N3CCOCC3)=NN12,35µM*,3.5µM*,22µM*,3.5µM*,?,?,17*,4.8*,67*,
CC(=O)Nc1sc2c(c1-c1nc3ccccc3s1)CCCN(C(C)C)C2,.,.,.,.,.,.,53*,.,7.6*,Pol kappa inh-2=12*
Cc1cccc(N(C)S(=O)(=O)c2nnc(NC(=O)C(C)Oc3ccccc3)s2)c1 (stereo unspecified),-25%,-11%,.,-26%,-26%,-20%,.,.,.,
Cc1nc(-c2ccccc2)sc1-c1ccc(SCC(=O)Nc2cccc(C(F)(F)F)c2)nn1,-4%,4%,.,5%,-4%,14%,.,.,.,
Cc1nnc(NC(=O)CCSCCC(=O)Nc2nnc(C)s2)s1,-23%,3.2µM*,50µM*,18µM*,79µM*,28µM*,42*,27*,.,Pol kappa inh-2=21*
N=C1/C(=C/c2ccc(-c3cccc(C(=O)O)c3)o2)C(=O)N=C2SC=C(c3ccccc3)N12,?,3.2µM*,35µM*,4µM*,7.1µM*,28µM*,19*,7.6*,24*,TbPGK inh=37µM*
Cc1ccc(S(=O)(=O)N2CCN(c3nc(-c4cscn4)nc4ccccc34)CC2)cc1,-8%,.,.,11%,2%,.,.,.,.,
Cc1ccc(Nc2nc(NCc3ccco3)nc3nccnc23)cc1,-10%,.,.,8%,-7%,.,.,.,.,
CCCCC(=O)Nc1sc2c(c1-c1nc3ccccc3s1)CCN(C(C)C)C2,.,.,.,.,.,.,?,.,34*,Pol kappa inh-2=11*
COc1ccc(C)cc1NC(=O)COC(=O)c1ccc([N+](=O)[O-])o1,-12%,-15%,-24%,27%,1%,5%,.,.,.,
O=C(CCCN1C(=O)/C(=C/c2cccs2)SC1=S)Nc1cccnc1,1%,4%,-18%,29%,-11%,-24%,.,.,.,
Cc1ccc(C(=O)Nc2ccc(-c3nc4ccccc4[nH]3)cc2)cc1Br,.,.,.,.,.,.,67*,?,60*,
Cc1ccc(N2NC(=O)/C(=C/c3ccc(-c4ccc(Cl)c(C(=O)O)c4)o3)C2=O)cc1C,-1%,?,-19%[11.6 µM],?,-44%,-2%,.,.,.,Pol kappa inh-2=?
CC(OC(=O)/C(C#N)=C/c1ccc(N(C)C)cc1)C(=O)N(C)c1ccccc1 (stereo unspecified),50µM*,79µM*,56µM*,50µM*,79µM*,.,24*,34*,38*,
[O-][N+]12CCCc3cccc(c31)CCC2,?,.,.,?,-41%,.,.,.,.,
O=C(O)c1cc(O)c2c(c1)[C@@H]([C@H]1c3cc(C(=O)O)cc(O)c3C(=O)c3c(O[C@@H]4O[C@H](CO)[C@@H](O)[C@H](O)[C@H]4O)cccc31)c1cccc(OC3O[C@H](CO)[C@@H](O)[C@H](O)[C@H]3O)c1C2=O (stereo partly specified),?,-100%,1.1µM*,-107%,-97%,.,3*,6*,30*,TbPGK inh=2.6µM*;Pol kappa inh-2=2.7*
CC(=O)Nc1ccc(C=NNc2ccc(S(=O)(=O)Nc3ccccc3C(=O)O)cc2[N+](=O)[O-])cc1,50µM*,22µM*,?,?,-30%,.,?,76*,85*,Pol kappa inh-2=21*
CN(C)S(=O)(=O)c1cccc(NC(=S)N/N=C/c2ccc(O)c(O)c2O)c1,20µM*,?,28µM*,?,?,-11%,13*,19*,8.5*,
COc1ccc(-c2nc3cnc(N4CCNCC4)nc3n(CCC#N)c2=O)cc1,.,.,.,.,3%[60.1 µM],.,.,.,.,
COC(=O)c1ccc(NC(=O)c2c(-c3ccccc3)c(-c3ccccc3)nn(C)c2=O)cc1,-1%,-8%,.,24%,-9%,-8%,.,.,.,
Cc1ccc(CN2C(=O)N/C(=C\c3ccc(-c4ccc(C(=O)O)cc4C)o3)C2=O)cc1,45µM*,18µM*,?,-95%,79µM*,20µM*,21*,27*,76*,
